Measurements taken from PubChem BioAssay (NCI).
This is part of a sample that, as a whole, favours compounds with a hit. Of some 83,000 tested, about 20% had one in any assay.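 A percent growth of 40 corresponds to 60% growth inhibition; 0 means no net growth; -100 means all cells died. Active threshold: below 10.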 Values without a mark were called inactive. Active and inactive are the calls of the source.

Assays:
Assay in all cases: NCI-60 one-dose screen, 48 h (100 = growth as untreated, 0 = no growth, -100 = all killed)
Conditions in all cases: 10 µM unless noted
SR leukemia = tested on: SR leukemia
RPMI-8226 leukemia = tested on: RPMI-8226 leukemia
OVCAR-5 ovarian = tested on: OVCAR-5 ovarian
OVCAR-4 ovarian = tested on: OVCAR-4 ovarian
SK-OV-3 ovarian = tested on: SK-OV-3 ovarian
IGROV1 ovarian = tested on: IGROV1 ovarian
OVCAR-3 ovarian = tested on: OVCAR-3 ovarian
NCI/ADR-RES ovarian = tested on: NCI/ADR-RES ovarian
T-47D breast = tested on: T-47D breast
BT-549 breast = tested on: BT-549 breast
MDA-MB-435 melanoma = tested on: MDA-MB-435 melanoma
SW-620 colon = tested on: SW-620 colon
MCF7 breast = tested on: MCF7 breast
HCT-116 colon = tested on: HCT-116 colon
HCC-2998 colon = tested on: HCC-2998 colon
KM12 colon = tested on: KM12 colon
OVCAR-8 ovarian = tested on: OVCAR-8 ovarian
HS 578T breast = tested on: HS 578T breast

Row | Compound | growth (SR leukemia) | growth (RPMI-8226 leukemia) | growth (OVCAR-5 ovarian) | growth (OVCAR-4 ovarian) | growth (SK-OV-3 ovarian) | growth (IGROV1 ovarian) | growth (OVCAR-3 ovarian) | growth (NCI/ADR-RES ovarian) | growth (T-47D breast) | growth (BT-549 breast) | growth (MDA-MB-435 melanoma) | growth (SW-620 colon) | growth (MCF7 breast) | growth (HCT-116 colon) | growth (HCC-2998 colon) | growth (KM12 colon) | growth (OVCAR-8 ovarian) | growth (HS 578T breast)
1 | C=C(C=O)[C@@H]1CC=C(C=O)CC1 | -6.52% (active) | -36.6% (active) | -54.5% (active) | 10.5% | 0.713% (active) | -24.5% (active) | -19.7% (active) | 3.97% (active) | -27.7% (active) | -18.9% (active) | -31.4% (active) | -25.7% (active) | -17.3% (active) | 5.92% (active) | -30% (active) | -36.6% (active) | – | –
2 | CCOC(=O)c1sc(-c2ccc(OS(=O)(=O)c3ccc(C(C)(C)C)cc3)c(C=O)c2)nc1C | 14.5% | – | 64.3% | 39.2% | 85.5% | 32% | 30% | 32.4% | 31.2% | 53.6% | 57.2% | 19.9% | 33.9% | 15.2% | 52.4% | 17.9% | 38.2% | 52.9%
3 | COc1ccc(OC)c(/C=C2\COc3ccc(O)cc3C2=O)c1 | 11.8% | – | 98.7% | 117% | 102% | 97.9% | 102% | 100% | 96.7% | 93.5% | 29.1% | 14.3% | 19.7% | 66.9% | 112% | 60.2% | 100% | 95.6%
4 | O[C@H]1CO[C@H]2[C@@H]1OC[C@@H]2Oc1ccc(Nc2ccnc(Nc3ccc(O[C@H]4CO[C@H]5[C@@H]4OC[C@@H]5O)c(Cl)c3)n2)cc1Cl | 12.2% | – | 27.6% | 19.8% | 19.1% | -2.78% (active) | 13.6% | 74.1% | 2.36% (active) | 22.1% | 22.7% | 19.5% | 14.6% | 9.14% (active) | 17.1% | 6.62% (active) | 7.77% (active) | -2.86% (active)
5 | O=C1Nc2ccccc2SC1C1SC(=S)N(Cc2ccccc2)C1=O (stereo not drawn) | -12.1% (active) | -21.7% (active) | 104% | 59.8% | 118% | 96.5% | -5.62% (active) | 104% | – | 42.4% | 0.237% (active) | 20.9% | 17.8% | 42.8% | 136% | -48.5% (active) | – | 27%
6 | COc1ccc(OC)c(/C=C2\COc3ccc(O)c(O)c3C2=O)c1 | 7.03% (active) | – | 31.9% | 27.4% | 45.2% | 5.82% (active) | 1.23% (active) | 14.1% | 25.2% | 39% | 12.1% | 9.79% (active) | 14.9% | 3.33% (active) | 53.9% | 16.4% | 24.7% | 22%
7 | Cn1ccnc1C(=O)/C=C/c1ccc(C(=O)Nc2ccc(S(F)(F)(F)(F)F)cc2)cc1 | 1.8% (active) | – | 10.2% | 33.5% | 61.2% | 22.3% | 2.9% (active) | 5.47% (active) | 27.8% | 39.6% | 39.2% | 12.5% | 12.5% | 3.62% (active) | 5.66% (active) | 16.6% | 9.86% (active) | 23.5%
8 | COc1ccc(/C=C2\COc3ccc(O)c(O)c3C2=O)c(OC)c1 | 18.9% | – | 74.1% | 47.3% | 72.7% | 31.3% | 29.4% | 57.8% | 48% | 57.8% | 21% | 64% | 31.2% | 59.4% | 104% | – | 41.5% | 65.5%
9 | CC(=O)Nc1ccc(-c2cc3c(NCc4ccc(F)cc4)ncnc3s2)cc1 | 77.2% | – | 78.1% | 44.5% | 69.5% | 61.1% | 81.6% | 69.4% | 74% | 71.7% | 93% | 97.7% | 75.7% | 80.7% | 90.1% | 99.3% | 26.9% | 70.3%
10 | C=C1C(=O)O[C@H]2[C@H]1CC/C(COC(=O)/C=C\C(=O)NCc1ccc(Cn3c(=O)sn(CCCI)c3=O)cc1)=C\CC[C@@]1(C)O[C@@H]21 | -48% (active) | – | -83.9% (active) | -89.4% (active) | 42.9% | -98.3% (active) | -93% (active) | 1.52% (active) | -48.3% (active) | -56.2% (active) | -83.8% (active) | -76.3% (active) | -53.5% (active) | -48.8% (active) | -77.8% (active) | – | -1.28% (active) | -40.2% (active)
11 | CCCCC1COc2cccc3c(SCC(=O)N(C)c4cccc(Cl)c4)cc[n+]1c23 (stereo not drawn) | 100% | – | 109% | 129% | 108% | 112% | 121% | 111% | 107% | 107% | 120% | 110% | 94.3% | 104% | 104% | 103% | 118% | 109%
12 | COc1ccc(/C(C)=C(\c2ccc(Cl)cc2)c2ccc(OCCN3CCCC3)cc2)cc1F | -22.6% (active) | – | 46.6% | 32.3% | 58.6% | 38.1% | 35.2% | 51.6% | 50.7% | 66.3% | 31.6% | 13.3% | 9.96% (active) | 14.3% | 18.6% | 7.85% (active) | 48.7% | 30%
13 | COc1cc(/C=C/C(=O)c2cccc(-n3cc(-c4ccccc4)[nH]c3=O)c2)cc(OC)c1OC | -15.9% (active) | -39.4% (active) | – | -7.54% (active) | 4.74% (active) | -23.8% (active) | 6.35% (active) | – | – | – | -3.32% (active) | -29% (active) | -93.8% (active) | -90.3% (active) | -81.4% (active) | -53.6% (active) | 12.5% | –
14 | CCCCN(Cc1ccc(C(=O)NO)cc1)C(=O)Nc1ccc(OCCCCCCCCCn2cc(CCCCC(=O)N[C@H](C(=O)N3C[C@H](O)C[C@H]3C(=O)NCc3ccc(-c4scnc4C)cc3)C(C)(C)C)nn2)cc1 | 12.9% | – | 96.8% | 49.3% | 53.9% | 16.8% | 3.45% (active) | 97.3% | 32.2% | 42.2% | 34.8% | 30.7% | 8.44% (active) | 20.9% | 57.2% | 22.1% | 50.3% | 40.8%
15 | COc1ccc(-c2cn(-c3cccc(C(=O)/C=C/c4cc(OC)c(OC)c(OC)c4)c3)c(=O)[nH]2)cc1 | -12.5% (active) | -45.8% (active) | – | 25% | 31.6% | 8.71% (active) | -13.6% (active) | – | -9.54% (active) | 139% | -9.22% (active) | -50.7% (active) | -34.5% (active) | -91.9% (active) | – | -62.6% (active) | 12.4% | –
16 | CC(/C=N/NC(=O)c1cc(-c2ccco2)[nH]n1)=C\c1ccccc1 | 88.7% | 84.7% | 96.9% | 99.6% | 97.4% | 107% | 107% | 97.8% | 96.6% | – | 89.9% | 101% | 99.8% | 99.3% | 106% | 93.9% | – | 30.3%
17 | COc1ccc(-c2nnc(SCC(=O)NC3=NN=C(c4ccccc4)CS3)o2)cc1 | 86.6% | – | 102% | 100% | 93.5% | 108% | 107% | 104% | 78.4% | 104% | 97.1% | 98.3% | 102% | 94.2% | 105% | – | 83% | 97.3%
18 | N#Cc1cnn2c(-c3ccc(Cl)cc3)nc(NC3CC3)nc12 | 86.1% | – | 93.9% | 87.2% | 107% | 89.4% | 101% | 98.8% | 82.4% | 94.2% | 96.8% | 103% | 78% | 93.8% | 101% | 98.2% | 102% | 101%
